Usually AC50 stands for the midpoint of the concentration-response curve, whichever way the signal moves.

Records with an inconclusive call do not appear. Activity calls are given as the source filed them. How the source made its calls, unless noted: active means hit-call score of the fitted dose curve at least 0.9, where 1 is the maximum; inactive means score below 0.9.

Test [1] addresses human Vitamin D Receptor (VDR), VDR (gene 7421) (UniProt P11473). As to the kind of experiment: ATG_VDR_TRANS: Attagene TRANS-FACTORIAL HepG2 Assay for human Vitamin D Receptor (VDR) (AID 2283022; active means hit-call score of the fitted dose curve at least 0.9, where 1 is the maximum). In short, it runs like this: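 Steps: transfect HepG2 with GAL4-UAS-driven reporter constructs; dose compounds 24 h; isolate RNA, reverse-transcribe, PCR-amplify with 6-FAM-labelled primer extension and HpaI digestion; quantify fragments by capillary electrophoresis relative to DMSO.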

Test [2] is described as follows: BSK_3C_SRB: Viability Assessment in the BioMAP Diversity Plus: 3C Assay (AID 2283023).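 Further: fitted both ways against DMSO so a hit may be signal rise or drop.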 The note with it: primary human endothelial cells (HUVEC). The method in brief: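 Absorbance at 560 nm of sulforhodamine B-stained (0.1%) total protein served as a cytotoxicity readout in human umbilical vein endothelial cells, 24 h after chemical treatment. Signal was fitted bidirectionally relative to DMSO.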

Read-out in test [3]: Matrix Metallopeptidase 1 (MMP1), MMP1 (gene 4312)
As to the kind of experiment: BSK_BE3C_MMP1: BioMAP Diversity Plus: BE3C Assay for Matrix Metallopeptidase 1 (MMP1) Biomarker Activity (AID 2283024). The note with it: primary human bronchial epithelial cells; actives raise or lower the signal. In short, it runs like this: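 ELISA measurement of MMP-1 after 24 h compound exposure of primary human bronchial epithelial cells. Changes in either direction fitted relative to DMSO; parallel SRB staining checked overt cytotoxicity.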

Test [4] can be described thus: BSK_3C_Vis: BioMAP Diversity Plus: 3C Assay for Morphology Visualization (AID 2283025).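 Further: fitted both ways so gain or loss versus DMSO counts.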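 On AC50: light microscopy image of cell morphology used as background control.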 The conditions noted are these: primary human endothelial cells (HUVEC). The method in brief:
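Light-microscopy visualization of HUVEC cultures at 24 h post-treatment, with DMSO as baseline for bidirectional fitting.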

Read-out in test [5]: Pselectin, SELP (gene 6403)
As to the kind of experiment: BSK_4H_Pselectin: BioMAP Diversity Plus: 4H Assay for Pselectin Biomarker Activity (AID 2283026). The note with it: primary human endothelial cells (HUVEC); actives raise or lower the signal. In short, it runs like this: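 ELISA of surface P-selectin on HUVEC, 24 h after dosing, with parallel SRB staining (0.1% after 10% TCA fixation, 560 nm) for overt cytotoxicity. Activity fitted in both directions relative to DMSO.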

Test [6] in a line: BSK_4H_SRB: Viability Assessment in the BioMAP Diversity Plus: 4H Assay (AID 2283027).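 Further: cells exposed to compound for 24 h before staining.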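 On AC50: curves fitted both ways versus DMSO so AC50 may be loss or gain.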 The conditions noted are these: primary human endothelial cells (HUVEC). In short, it runs like this: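 Cytotoxicity readout: sulforhodamine B (0.1%) staining of total protein after 10% TCA fixation, measured at 560 nm in human umbilical vein endothelium at 24 h. DMSO set the baseline; fitting was bidirectional.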

Test [7] is described as follows: BSK_BE3C_SRB: Viability Assessment in the BioMAP Diversity Plus: BE3C Assay (AID 2283028).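 On AC50: fitted both ways so AC50 may mark signal gain or loss versus DMSO.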 The conditions noted are these: primary human bronchial epithelial cells. In short, it runs like this:
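Cells (human bronchial epithelial, primary) are treated with chemicals, and after 24 h the parallel cultures are fixed in 10% TCA. These are then stained with 0.1% SRB and read at 560 nm. Gain or loss of signal is fitted relative to DMSO.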

Read-out in test [8]: Thrombomodulin, THBD (gene 7056)
As to the kind of experiment: BSK_3C_Thrombomodulin: BioMAP Diversity Plus: 3C Assay for Thrombomodulin Biomarker Activity (AID 2283029). The conditions noted are these: primary human endothelial cells (HUVEC); actives raise or lower the signal. In short, it runs like this:
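ELISA measurement of thrombomodulin on HUVEC surface 24 h after chemical dosing; activity fitted in both directions relative to DMSO vehicle.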

Read-out in test [9]: Urokinase-type plasminogen activator receptor (uPAR), PLAUR (gene 5329)
The test is described as follows: BSK_4H_uPAR: BioMAP Diversity Plus: 4H Assay for Urokinase-type plasminogen activator receptor (uPAR) Biomarker Activity (AID 2283030). The conditions noted are these: primary human endothelial cells (HUVEC); actives raise or lower the signal. In short, it runs like this:
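Cell-surface uPAR ELISA signal, measured 24 h after dosing human umbilical vein endothelial cells, was analyzed with bidirectional fitting relative to DMSO. Parallel SRB staining of total protein tracked overt cytotoxicity.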

Read-out in test [10]: Vascular endothelial growth factor receptor 2 (Homo sapiens) (UniProt P35968)
As to the kind of experiment: BSK_4H_VEGFRII: BioMAP Diversity Plus: 4H Assay for Vascular endothelial growth factor receptor 2 (VEGFR2) Biomarker Activity (AID 2283031).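 On AC50: cell-surface VEGFR2 protein level quantified by ELISA.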 The conditions noted are these: primary human endothelial cells (HUVEC); actives raise or lower the signal. The method in brief:
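ELISA read-out of VEGFRII in primary human umbilical vein endothelium, taken 24 h after chemical treatment. Responses are expressed relative to DMSO, with bidirectional fitting.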

Read-out in test [11]: Vascular cell adhesion molecule 1 (VCAM1), VCAM1 (gene 7412)
The test is described as follows: BSK_4H_VCAM1: BioMAP Diversity Plus: 4H Assay for Vascular cell adhesion molecule 1 (VCAM1) Biomarker Activity (AID 2283033).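 On outcome: cell-surface VCAM-1 protein measured by ELISA.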 The note with it: primary human endothelial cells (HUVEC); actives raise or lower the signal. In short, it runs like this:
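VCAM-1 ELISA read 24 h after chemical dosing of HUVEC in the BioMAP 4H system, with gain or loss of signal fitted relative to DMSO. Parallel SRB staining (560 nm) checked overt cytotoxicity.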

Read-out in test [12]: Interferon-gamma inducible Protein 10 (IP10), CXCL10 (gene 3627)
As to the kind of experiment: BSK_BE3C_IP10: BioMAP Diversity Plus: BE3C Assay for Interferon-gamma inducible Protein 10 (IP10) Biomarker Activity (AID 2283034). The conditions noted are these: primary human bronchial epithelial cells; actives raise or lower the signal. The method in brief: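 IP-10 quantified by ELISA in human primary bronchial epithelial cell cultures at 24 hours post-dosing. Gain or loss of signal fitted relative to DMSO; parallel SRB staining assessed overt cytotoxicity.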

Read-out in test [13]: Monokine induced gamma interferon (MIG), CXCL9 (gene 4283)
The test is described as follows: BSK_BE3C_MIG: BioMAP Diversity Plus: BE3C Assay for Monokine induced gamma interferon (MIG) Biomarker Activity (AID 2283035). The conditions noted are these: primary human bronchial epithelial cells; actives raise or lower the signal. The method in brief: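 hu bronchial epithelial 1° cells, 24 h cpd; MIG by ELISA; bidirectional fit, DMSO = baseline.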

Read-out in test [14]: Transforming growth factor beta 1 (TGFb1), TGFB1 (gene 7040)
As to the kind of experiment: BSK_BE3C_TGFb1: BioMAP Diversity Plus: BE3C Assay for Transforming growth factor beta 1 (TGFb1) Biomarker Activity (AID 2283036;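 on outcome: TGF-b1 protein level measured by ELISA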). The note with it: primary human bronchial epithelial cells; actives raise or lower the signal. In short, it runs like this: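 ELISA readout of TGF-b1 from human lung bronchial epithelial primary cells, taken 24 h post-treatment. Gain or loss of signal fitted relative to DMSO baseline, with parallel SRB staining for overt cytotoxicity.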

Read-out in test [15]: Plasminogen activator inhibitor-1 (PAI1), SERPINE1 (gene 5054)
The test is described as follows: BSK_BE3C_PAI1: BioMAP Diversity Plus: BE3C Assay for Plasminogen activator inhibitor-1 (PAI1) Biomarker Activity (AID 2283037). The note with it: primary human bronchial epithelial cells; actives raise or lower the signal. In short, it runs like this: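 PAI-1 was measured by ELISA in human primary bronchial epithelial cultures 24 h after chemical dosing, with cytotoxicity checked by SRB total-protein staining in parallel cultures. Activity was fitted in both directions relative to DMSO.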

Read-out in test [16]: urokinase plasminogen activator (uPA), PLAU (gene 5328)
As to the kind of experiment: BSK_BE3C_uPA: BioMAP Diversity Plus: BE3C Assay for urokinase plasminogen activator (uPA) Biomarker Activity (AID 2283038).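 On outcome: uPA protein level quantified by ELISA in cell cultures; uPA read one day after compound addition.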 The conditions noted are these: primary human bronchial epithelial cells; actives raise or lower the signal. In short, it runs like this:
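Bronchial epithelial cells (human, primary); chemical 24 h; uPA by ELISA; bidirectional fit vs DMSO. SRB (0.1%, after 10% TCA fixation, 560 nm) in parallel cultures for cytotoxicity.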

Read-out in test [17]: Urokinase-type plasminogen activator receptor (uPAR), PLAUR (gene 5329)
The test is described as follows: BSK_BE3C_uPAR: BioMAP Diversity Plus: BE3C Assay for Urokinase-type plasminogen activator receptor (uPAR) Biomarker Activity (AID 2283039). The note with it: primary human bronchial epithelial cells; actives raise or lower the signal. The method in brief:
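uPAR levels were measured by ELISA after 24 h compound treatment of primary human bronchial epithelial cells, fitted in both directions relative to DMSO. Parallel SRB staining served as the cytotoxicity read-out.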

Read-out in test [18]: Interleukin-6 (IL6), IL6 (gene 3569)
The test is described as follows: BSK_CASM3C_IL6: BioMAP Diversity Plus: CASM3C Assay for Interleukin-6 (IL6) Biomarker Activity for (AID 2283040). The conditions noted are these: primary human coronary artery smooth muscle cells; actives raise or lower the signal.

Read-out in test [19]: Human Leukocyte Antigen - DR isotype (HLADR), HLA-DRA (gene 3122)
The test is described as follows: BSK_BE3C_HLADR: BioMAP Diversity Plus: BE3C Assay for Human Leukocyte Antigen - DR isotype (HLADR) Biomarker Activity (AID 2283032). The note with it: primary human bronchial epithelial cells; actives raise or lower the signal. In short, it runs like this: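 Cell-surface HLA-DR ELISA readout at 24 h after dosing in the BE3C primary human lung bronchial epithelial system; gain or loss of signal against DMSO, with parallel sulforhodamine B staining of total protein for overt cytotoxicity.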

Read-out in test [20]: Tissue plasminogen activator (tPA), PLAT (gene 5327)
As to the kind of experiment: BSK_BE3C_tPA: BioMAP Diversity Plus: BE3C Assay for Tissue plasminogen activator (tPA) Biomarker Activity (AID 2283041). The conditions noted are these: primary human bronchial epithelial cells; actives raise or lower the signal. The method in brief:
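tPA measured by ELISA 24 h after dosing human primary bronchial epithelial cells (BE3C system). Changes in either direction were fitted against DMSO. Parallel cultures were stained with SRB to flag overt cytotoxicity.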

human Vitamin D Receptor (VDR), VDR (gene 7421), sequence (P11473 whole entry, looked up, the tested form may be a part): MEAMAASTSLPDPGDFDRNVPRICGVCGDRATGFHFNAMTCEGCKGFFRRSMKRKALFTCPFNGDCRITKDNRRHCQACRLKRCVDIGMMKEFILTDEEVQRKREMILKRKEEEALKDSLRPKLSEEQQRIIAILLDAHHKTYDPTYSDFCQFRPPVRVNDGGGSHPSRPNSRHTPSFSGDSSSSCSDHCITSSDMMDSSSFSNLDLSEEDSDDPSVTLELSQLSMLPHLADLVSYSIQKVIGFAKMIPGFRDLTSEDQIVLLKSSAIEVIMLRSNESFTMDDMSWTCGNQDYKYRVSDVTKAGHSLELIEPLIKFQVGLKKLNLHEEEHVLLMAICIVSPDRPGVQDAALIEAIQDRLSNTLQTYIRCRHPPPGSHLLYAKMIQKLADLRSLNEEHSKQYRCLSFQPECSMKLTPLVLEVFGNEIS

As for `CC/C(=C(/CC)c1ccc(O)cc1)c1ccc(O)cc1`, the molecule was called inactive in [1], in [8], in test [10] and in test [18]. For the same molecule, the AC50 in test [2] was 20 µM (active); in test [3] it was 35.1 µM (active); in test [4] it was 8.57 µM (active); in test [5], 20 µM (active); in test [6], 22.8 µM (active); in test [7], 33.6 µM (active). In addition, the AC50 in test [9] was 17.8 µM (active); in test [11], 28.9 µM (active); in [12] it was 17.1 µM (active); in test [13], 33 µM (active); in test [14] it was 6.47 µM (active); in [15], 20 µM (active). Moreover, the AC50 is 33.6 µM (active) in test [16] and 31.3 µM (active) in test [17].
For the molecule `Cc1cc(F)ccc1-c1cc(N2CC[C@@H](O)[C@H]2CO)ncc1N(C)C(=O)C(C)(C)c1cc(C(F)(F)F)cc(C(F)(F)F)c1`, the result in test [1] and in test [8] was inactive. The AC50 is 9.17 µM (active) in test [2]; 14.5 µM (active) in [3]; 10 µM (active) in [4]; 7.66 µM (active) in test [5]; 11.9 µM (active) in test [6]; 12.9 µM (active) in test [7]. Moreover, the AC50 in [9] is 10.2 µM (active); in test [10], 7.98 µM (active); in test [19], 12.8 µM (active); in test [11] it was 11.2 µM (active); in [12] it was 13.3 µM (active); in test [13] it was 13.9 µM (active). The AC50 was 11.5 µM (active) in [14]; 13 µM (active) in test [15]; 14.8 µM (active) in test [16]; 14 µM (active) in [17]; 16.3 µM (active) in [18]; 9.81 µM (active) in [20].
For the molecule `CCCC(=O)OCCC(C)C`, the molecule was called inactive in test [1], in test [2], in [3], in test [4], in test [5] and in test [6]. Besides, the result in test [7], in test [8], in test [9], in test [10], in test [19] and in test [11] was inactive. In addition, the outcome in [12], in test [13], in test [14], in test [15], in [16] and in test [18] was inactive.

The record behind these values is PubChem BioAssay (EPA / NIEHS).
